According to the supplement of paper PMC10382584, “Macrocyclization of linear molecules by deep learning to facilitate macrocyclic drug candidates discovery” (Nature Communications, 2023):

compound: Cc1cnc(Nc2ccc(OCCN3CCCC3)cc2)nc1Nc1cccc(S(=O)(=O)NC(C)(C)C)c1 [Fedratinib]; experiment: percent of DMSO control binding (KINOMEscan); higher = weaker binding / less inhibition; extreme values may be limits of the assay; conditions: concentration: 100 nM

Sequence of UniProt Q16512 (Q16512 whole entry, looked up): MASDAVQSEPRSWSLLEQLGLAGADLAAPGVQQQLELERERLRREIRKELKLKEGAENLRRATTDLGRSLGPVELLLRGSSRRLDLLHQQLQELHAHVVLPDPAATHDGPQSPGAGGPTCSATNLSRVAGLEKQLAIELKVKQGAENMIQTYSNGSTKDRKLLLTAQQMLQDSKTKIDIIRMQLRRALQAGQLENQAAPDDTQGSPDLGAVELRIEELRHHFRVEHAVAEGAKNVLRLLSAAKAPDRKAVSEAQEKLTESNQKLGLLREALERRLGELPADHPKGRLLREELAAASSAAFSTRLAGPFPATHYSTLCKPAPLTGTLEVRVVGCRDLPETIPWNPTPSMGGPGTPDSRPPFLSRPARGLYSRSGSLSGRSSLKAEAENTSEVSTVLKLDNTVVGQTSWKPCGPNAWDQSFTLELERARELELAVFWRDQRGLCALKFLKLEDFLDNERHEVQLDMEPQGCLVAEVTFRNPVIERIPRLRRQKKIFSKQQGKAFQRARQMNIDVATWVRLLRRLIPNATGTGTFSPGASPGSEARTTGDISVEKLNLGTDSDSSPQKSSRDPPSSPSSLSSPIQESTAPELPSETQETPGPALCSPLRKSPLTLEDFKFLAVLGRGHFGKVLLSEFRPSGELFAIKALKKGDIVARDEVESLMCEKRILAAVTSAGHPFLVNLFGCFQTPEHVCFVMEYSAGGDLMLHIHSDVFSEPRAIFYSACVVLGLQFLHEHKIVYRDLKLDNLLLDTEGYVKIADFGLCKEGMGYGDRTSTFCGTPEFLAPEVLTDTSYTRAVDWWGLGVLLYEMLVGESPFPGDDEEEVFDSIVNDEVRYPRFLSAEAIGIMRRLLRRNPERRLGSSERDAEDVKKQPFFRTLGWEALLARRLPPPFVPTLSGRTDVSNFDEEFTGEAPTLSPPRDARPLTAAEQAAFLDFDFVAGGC
Sequence of UniProt O43318 (O43318 whole entry): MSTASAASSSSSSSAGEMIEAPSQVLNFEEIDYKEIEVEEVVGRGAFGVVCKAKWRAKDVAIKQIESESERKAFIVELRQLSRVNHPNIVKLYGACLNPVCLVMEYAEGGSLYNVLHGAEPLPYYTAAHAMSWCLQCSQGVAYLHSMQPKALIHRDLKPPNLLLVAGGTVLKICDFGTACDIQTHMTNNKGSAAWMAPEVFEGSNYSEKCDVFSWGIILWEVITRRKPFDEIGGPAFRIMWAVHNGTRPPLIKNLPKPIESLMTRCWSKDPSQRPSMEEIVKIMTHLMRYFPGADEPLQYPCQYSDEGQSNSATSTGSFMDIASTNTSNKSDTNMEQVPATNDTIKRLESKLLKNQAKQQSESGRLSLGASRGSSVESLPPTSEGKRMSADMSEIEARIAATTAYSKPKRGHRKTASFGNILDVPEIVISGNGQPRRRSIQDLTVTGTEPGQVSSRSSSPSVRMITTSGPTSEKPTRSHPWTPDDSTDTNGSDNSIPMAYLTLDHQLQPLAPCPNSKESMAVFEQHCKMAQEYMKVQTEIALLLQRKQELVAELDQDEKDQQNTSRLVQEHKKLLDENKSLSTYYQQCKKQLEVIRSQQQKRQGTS
Sequence of UniProt O75676 (O75676 whole entry, looked up): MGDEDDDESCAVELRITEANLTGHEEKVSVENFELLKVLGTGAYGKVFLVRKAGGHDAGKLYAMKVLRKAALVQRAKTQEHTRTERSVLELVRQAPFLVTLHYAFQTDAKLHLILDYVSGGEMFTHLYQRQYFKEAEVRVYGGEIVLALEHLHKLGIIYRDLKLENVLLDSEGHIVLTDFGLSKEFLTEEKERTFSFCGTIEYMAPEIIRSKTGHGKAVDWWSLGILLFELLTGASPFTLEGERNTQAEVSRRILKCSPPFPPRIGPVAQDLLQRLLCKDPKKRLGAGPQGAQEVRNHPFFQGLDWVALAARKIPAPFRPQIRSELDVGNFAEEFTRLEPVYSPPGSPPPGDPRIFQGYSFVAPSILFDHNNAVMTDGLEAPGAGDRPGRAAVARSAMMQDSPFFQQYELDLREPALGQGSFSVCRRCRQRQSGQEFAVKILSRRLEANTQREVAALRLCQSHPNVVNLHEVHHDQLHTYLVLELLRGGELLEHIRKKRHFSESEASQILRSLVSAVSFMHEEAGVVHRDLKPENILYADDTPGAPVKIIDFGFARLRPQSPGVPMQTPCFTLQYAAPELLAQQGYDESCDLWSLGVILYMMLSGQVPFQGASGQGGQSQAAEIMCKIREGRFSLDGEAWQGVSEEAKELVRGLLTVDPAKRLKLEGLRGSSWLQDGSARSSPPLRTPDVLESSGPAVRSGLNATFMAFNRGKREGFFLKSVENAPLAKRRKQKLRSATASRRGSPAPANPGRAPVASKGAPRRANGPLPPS
Sequence of UniProt P48736 (P48736 whole entry, looked up): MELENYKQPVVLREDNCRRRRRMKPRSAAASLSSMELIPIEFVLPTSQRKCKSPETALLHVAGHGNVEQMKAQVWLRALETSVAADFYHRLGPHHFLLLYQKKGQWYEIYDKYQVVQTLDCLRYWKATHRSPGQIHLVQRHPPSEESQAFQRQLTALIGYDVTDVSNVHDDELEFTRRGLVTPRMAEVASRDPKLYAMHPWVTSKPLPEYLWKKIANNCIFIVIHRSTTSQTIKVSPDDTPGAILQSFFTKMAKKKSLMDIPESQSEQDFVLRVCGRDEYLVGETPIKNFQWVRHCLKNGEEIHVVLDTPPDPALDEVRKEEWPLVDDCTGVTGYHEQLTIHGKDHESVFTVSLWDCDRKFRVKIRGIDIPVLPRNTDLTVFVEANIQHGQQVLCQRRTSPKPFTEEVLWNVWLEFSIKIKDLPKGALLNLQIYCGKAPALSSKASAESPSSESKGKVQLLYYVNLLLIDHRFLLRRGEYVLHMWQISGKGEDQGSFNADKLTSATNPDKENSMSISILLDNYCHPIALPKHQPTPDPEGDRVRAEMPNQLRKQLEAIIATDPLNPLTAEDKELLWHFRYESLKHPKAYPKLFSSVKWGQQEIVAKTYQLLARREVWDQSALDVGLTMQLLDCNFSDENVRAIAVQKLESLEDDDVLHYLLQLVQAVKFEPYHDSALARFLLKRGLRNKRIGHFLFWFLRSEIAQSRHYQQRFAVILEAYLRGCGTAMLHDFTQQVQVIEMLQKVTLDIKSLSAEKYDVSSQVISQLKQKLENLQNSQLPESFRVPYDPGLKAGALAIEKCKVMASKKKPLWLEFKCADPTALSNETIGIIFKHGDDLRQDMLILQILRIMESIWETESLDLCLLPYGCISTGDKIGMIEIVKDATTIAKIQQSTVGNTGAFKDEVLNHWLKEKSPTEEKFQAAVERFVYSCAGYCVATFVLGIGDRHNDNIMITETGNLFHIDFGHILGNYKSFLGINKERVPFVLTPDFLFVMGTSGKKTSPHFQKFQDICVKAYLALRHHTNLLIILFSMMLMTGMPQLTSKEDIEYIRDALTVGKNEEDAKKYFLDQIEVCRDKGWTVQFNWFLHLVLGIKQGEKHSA
Sequence of UniProt Q99755 (Q99755 whole entry): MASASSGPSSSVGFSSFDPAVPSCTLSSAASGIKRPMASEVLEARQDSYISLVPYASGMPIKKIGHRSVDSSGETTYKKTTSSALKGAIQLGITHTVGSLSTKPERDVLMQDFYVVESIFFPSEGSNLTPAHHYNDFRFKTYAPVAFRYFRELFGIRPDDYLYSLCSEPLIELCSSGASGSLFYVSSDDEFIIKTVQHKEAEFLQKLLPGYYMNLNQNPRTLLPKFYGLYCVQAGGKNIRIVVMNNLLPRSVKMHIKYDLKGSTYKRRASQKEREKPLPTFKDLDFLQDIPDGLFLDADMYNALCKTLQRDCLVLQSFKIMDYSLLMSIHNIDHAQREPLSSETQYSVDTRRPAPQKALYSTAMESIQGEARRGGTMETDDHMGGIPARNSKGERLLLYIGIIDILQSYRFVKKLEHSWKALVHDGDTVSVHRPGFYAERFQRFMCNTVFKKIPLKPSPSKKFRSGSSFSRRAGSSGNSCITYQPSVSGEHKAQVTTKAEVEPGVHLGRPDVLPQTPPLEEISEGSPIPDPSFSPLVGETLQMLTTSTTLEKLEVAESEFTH
Sequence of UniProt P54762 (P54762 whole entry): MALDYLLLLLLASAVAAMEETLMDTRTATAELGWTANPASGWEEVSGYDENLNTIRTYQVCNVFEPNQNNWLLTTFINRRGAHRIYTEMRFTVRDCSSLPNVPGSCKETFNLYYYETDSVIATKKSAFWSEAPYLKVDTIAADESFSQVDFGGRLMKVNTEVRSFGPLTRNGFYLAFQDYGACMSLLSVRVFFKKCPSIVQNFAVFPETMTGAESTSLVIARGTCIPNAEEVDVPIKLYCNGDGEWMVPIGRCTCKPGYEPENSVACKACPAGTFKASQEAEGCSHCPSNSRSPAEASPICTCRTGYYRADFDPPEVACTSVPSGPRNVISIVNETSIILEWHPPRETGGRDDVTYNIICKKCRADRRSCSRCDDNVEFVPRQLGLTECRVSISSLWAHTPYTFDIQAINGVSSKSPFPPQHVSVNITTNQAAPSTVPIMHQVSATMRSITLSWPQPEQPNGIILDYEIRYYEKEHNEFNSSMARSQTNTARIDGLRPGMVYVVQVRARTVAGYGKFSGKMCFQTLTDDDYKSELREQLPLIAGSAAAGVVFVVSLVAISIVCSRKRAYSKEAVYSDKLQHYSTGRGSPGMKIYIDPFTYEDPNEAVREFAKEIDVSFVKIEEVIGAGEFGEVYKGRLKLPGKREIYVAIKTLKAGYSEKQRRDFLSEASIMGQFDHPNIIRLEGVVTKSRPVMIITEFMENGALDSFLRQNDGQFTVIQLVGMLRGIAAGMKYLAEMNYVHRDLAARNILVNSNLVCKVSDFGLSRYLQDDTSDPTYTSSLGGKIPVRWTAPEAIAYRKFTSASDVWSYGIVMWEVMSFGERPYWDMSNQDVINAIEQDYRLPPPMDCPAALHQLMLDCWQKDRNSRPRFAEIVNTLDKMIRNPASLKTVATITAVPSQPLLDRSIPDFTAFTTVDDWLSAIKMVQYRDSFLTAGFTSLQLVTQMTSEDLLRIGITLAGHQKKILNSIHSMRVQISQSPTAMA

Target	percent of DMSO control binding
TAK1 (UniProt O43318)	81%
IKK-epsilon (UniProt Q14164)	57%
BRK (UniProt Q13882)	87%
LYN (UniProt P07948)	100%
PIKFYVE (UniProt Q9Y2I7)	83%
PIK3CD (UniProt O00329)	75%
MAP3K3 (UniProt Q99759)	78%
MAP3K15 (UniProt Q6ZN16)	61%
CDKL5 (UniProt O76039)	91%
ROS1 (UniProt P08922)	88%
PKN2 (UniProt Q16513)	100%
MAP3K4 (UniProt Q9Y6R4)	77%
BTK (UniProt Q06187)	87%
DCAMKL2 (UniProt Q8N568)	97%
IGF1R (UniProt P08069)	100%
RPS6KA4(Kin.Dom.1-N-terminal) (UniProt O75676)	100%
SRMS (UniProt Q9H3Y6)	70%
HIPK2 (UniProt Q9H2X6)	79%
HCK (UniProt P08631)	100%

Target	percent of DMSO control binding
FGFR4 (UniProt P22455)	100%
PIK3CG (UniProt P48736)	100%
ERBB3 (UniProt P21860)	97%
RPS6KA5(Kin.Dom.2-C-terminal) (UniProt O75582)	97%
PFPK5(P.falciparum)	100%
BIKE (UniProt Q9NSY1)	7.4%
MYLK2 (UniProt Q9H1R3)	100%
PIP5K1A (UniProt Q99755)	17%
EPHB1 (UniProt P54762)	100%
DYRK1B (UniProt Q9Y463)	97%
TAOK3 (UniProt Q9H2K8)	60%
TYK2(JH1domain-catalytic) (UniProt P29597)	8.8%
AMPK-alpha1 (UniProt Q13131)	100%
PKN1 (UniProt Q16512)	100%
PIP5K2C (UniProt Q8TBX8)	100%
DAPK2 (UniProt Q9UIK4)	16%
ALK(C1156Y) (UniProt Q9UM73)	57%
PRKCH	100%
